Measured values from PubChem BioAssay (NCI).
About 83,000 compounds went through this panel and 20% of them were active in at least one assay; those are over-represented in the sample as a whole.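 How to read the values: 0–100, growth inhibition (40 = 60% inhibited); 0, no net growth; -100 to 0, cell death (-40 = 40% of starting cells died; -100 = all dead).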 Calls of active or inactive are those of the source. The calls were made as follows: active = growth percent below 10; inactive = the rest.

Columns and labels:
Experiment in all cases: NCI-60 one-dose screen, 48 h (100 = growth as untreated, 0 = no growth, -100 = all killed)
Conditions in all cases: 10 µM unless noted
EKVX NSCLC = system: EKVX NSCLC
SN12C renal = system: SN12C renal
UO-31 renal = system: UO-31 renal
TK-10 renal = system: TK-10 renal
CAKI-1 renal = system: CAKI-1 renal
A498 renal = system: A498 renal
CCRF-CEM leukemia = system: CCRF-CEM leukemia
MOLT-4 leukemia = system: MOLT-4 leukemia
SR leukemia = system: SR leukemia
ACHN renal = system: ACHN renal

Measured: growth

CCC(C)(C)C(=O)O[C@H]1C[C@@H](C)C=C2C=C[C@H](C)[C@H](CC[C@@H]3CC=CC(=O)O3)[C@H]21
inactive: EKVX NSCLC 107% | SN12C renal 62.8% | UO-31 renal 76% | TK-10 renal 109% | CAKI-1 renal 84.5% | A498 renal 107%
active: CCRF-CEM leukemia 3.21% | MOLT-4 leukemia 1.21% | SR leukemia 7.49%

COC(=O)c1c2c(c(C)[n+]([O-])c1C)C(=O)C(NCc1ccc(Br)cc1)=CC2=O
active: SN12C renal 4.82%
inactive: EKVX NSCLC 31.8% | UO-31 renal 60.9% | TK-10 renal 84.4% | CAKI-1 renal 46.4% | CCRF-CEM leukemia 34.3% | MOLT-4 leukemia 35% | SR leukemia 30.2%

O=S1(=O)N(Cc2ccccc2)[C@@H](Cc2ccccc2)C2O[C@H]2[C@H](Cc2ccccc2)N1Cc1ccccc1 (stereo not given in full)
inactive: EKVX NSCLC 24% | SN12C renal 47.8% | TK-10 renal 71% | ACHN renal 41.2% | CAKI-1 renal 33.8% | A498 renal 65.4% | CCRF-CEM leukemia 29.5% | MOLT-4 leukemia 35.4%

Cn1nc(C(F)(F)F)c(-c2ccc(Cl)c(C(F)(F)F)c2)c1-c1ccc(OCc2ccc(Cl)cc2)cc1O
inactive: EKVX NSCLC 12.8% | CAKI-1 renal 19.8% | MOLT-4 leukemia 12.3% | SR leukemia 25.1%
active: SN12C renal 6.24% | TK-10 renal 0.361% | ACHN renal 5.21% | A498 renal 5.29% | CCRF-CEM leukemia 9.89%

Cc1ccc2cccc(Oc3ccc(Nc4ncnc5onc(-c6ccccc6)c45)cc3)c2n1
inactive: EKVX NSCLC 85.5% | SN12C renal 83.9% | TK-10 renal 86.6% | CAKI-1 renal 89.2% | A498 renal 13% | CCRF-CEM leukemia 80.7% | MOLT-4 leukemia 72.2% | SR leukemia 67%

O=C(NC1C(O)OC(CO)C(O)C1O)NS(=O)(=O)c1ccc(Cl)cc1 (stereo not given)
inactive: EKVX NSCLC 109% | SN12C renal 98.1% | TK-10 renal 110% | ACHN renal 102% | CAKI-1 renal 94.4% | A498 renal 95.2% | CCRF-CEM leukemia 99.1% | MOLT-4 leukemia 102% | SR leukemia 100%

NCCCNc1nc2ccccc2c2c(=O)c3cc(F)ccc3sc12
inactive: EKVX NSCLC 35.6% | SN12C renal 41.7% | CAKI-1 renal 33.8% | A498 renal 20.5%
active: TK-10 renal -46.6% | ACHN renal -66.7% | CCRF-CEM leukemia 0.338% | MOLT-4 leukemia -35% | SR leukemia 9.08%

CC/C(=C(\CC)c1ccc(OCC[N+](C)(C)C)cc1)c1ccc(OC)cc1
inactive: EKVX NSCLC 95.6% | SN12C renal 51.1% | UO-31 renal 98.2% | ACHN renal 98% | CAKI-1 renal 104% | A498 renal 53% | CCRF-CEM leukemia 60.1% | MOLT-4 leukemia 65% | SR leukemia 69.3%

Cc1ccc2[nH]c(=O)cc(-n3nncc3Cn3c4ccccc4c4ccccc43)c2c1
inactive: EKVX NSCLC 98.2% | SN12C renal 101% | TK-10 renal 118% | CAKI-1 renal 85% | A498 renal 80% | CCRF-CEM leukemia 99.5% | MOLT-4 leukemia 101% | SR leukemia 103%

C=C[C@@H]1CCC/C=C/[C@@H]2C[C@H](O)C[C@H]2[C@H](O)/C=C/C(=O)O1
inactive: EKVX NSCLC 16.9% | SN12C renal 13.3% | TK-10 renal 15.5% | CAKI-1 renal 10.4% | CCRF-CEM leukemia 12.6%
active: UO-31 renal 6.14% | MOLT-4 leukemia -9.66% | SR leukemia -15.1%

COC(=O)/C(=C\c1c(-c2ccccc2)[nH]c2ccccc12)S(C)(=O)=O
inactive: EKVX NSCLC 58% | SN12C renal 59.4% | TK-10 renal 67.2% | ACHN renal 56.8% | CAKI-1 renal 46.4% | A498 renal 29% | MOLT-4 leukemia 25.6%

Cc1cc2c(c(C)c1Cl)C(=O)/C(=C/c1cccc([N+](=O)[O-])c1)O2
inactive: EKVX NSCLC 98.3% | SN12C renal 96.9% | UO-31 renal 96.2% | TK-10 renal 129% | CAKI-1 renal 91.6% | A498 renal 95.6% | CCRF-CEM leukemia 102% | MOLT-4 leukemia 90.5% | SR leukemia 85.5%

C=CCN1C(=O)/C(=c2\sc3n(c2=O)NC2C(N=3)N(CC)C(=O)N2CC)c2ccccc21 (stereo not given)
inactive: EKVX NSCLC 49.2% | SN12C renal 56.7% | UO-31 renal 56% | TK-10 renal 101% | CAKI-1 renal 42.3% | CCRF-CEM leukemia 24.4% | MOLT-4 leukemia 36.4% | SR leukemia 21.1%

NS(=O)(=O)c1ccc(CCN=C=S)cc1
active: UO-31 renal -41.9% | TK-10 renal -4.75% | SR leukemia 9.82%
inactive: EKVX NSCLC 99.9% | SN12C renal 28.6% | CAKI-1 renal 21.8% | CCRF-CEM leukemia 10.4% | MOLT-4 leukemia 16.3%

CCCC(=O)CC(C)=O.CCCC(=O)CC(C)=O.[Cu]
inactive: EKVX NSCLC 106% | SN12C renal 110% | UO-31 renal 102% | ACHN renal 105% | CAKI-1 renal 103% | A498 renal 122% | CCRF-CEM leukemia 107% | MOLT-4 leukemia 99.2% | SR leukemia 85.6%

CC1=C(C(=O)OCC2CCN(C(=O)OC(C)(C)C)CC2)[C@@H](c2cccc(C#N)c2)C2=C(CC(C)(C)CC2=O)N1
inactive: EKVX NSCLC 63.7% | SN12C renal 42.7% | TK-10 renal 68.5% | ACHN renal 38.5% | CAKI-1 renal 38.4% | A498 renal 75.3% | CCRF-CEM leukemia 36.8% | MOLT-4 leukemia 12.5%

Nc1ccc(C2c3ccccc3Oc3ccccc32)cc1
inactive: EKVX NSCLC 86.3% | SN12C renal 98.5% | UO-31 renal 81.7% | ACHN renal 97.6% | CAKI-1 renal 87.2% | A498 renal 124% | CCRF-CEM leukemia 94.8% | MOLT-4 leukemia 83% | SR leukemia 97.8%

O=c1c2cc(F)ccc2sc2c(NCCCNCCO)nc3ccc(Cl)cc3c12
inactive: EKVX NSCLC 88.8% | SN12C renal 67.4% | TK-10 renal 77.1% | ACHN renal 60.8% | CAKI-1 renal 27.8% | A498 renal 60.7% | CCRF-CEM leukemia 13.7% | MOLT-4 leukemia 18.7%

COc1cc(C(C)n2cc(-c3ccccc3)nn2)ccc1OC1CCCCC1 (stereo not given)
inactive: SN12C renal 67.7% | UO-31 renal 56.9% | TK-10 renal 75.3% | ACHN renal 51.1% | CAKI-1 renal 48.7% | A498 renal 49.3% | CCRF-CEM leukemia 55.3% | MOLT-4 leukemia 50.1%

CCN(CCO)CCNc1ccc(C)c2sc3cc(Cl)ccc3c(=O)c12
inactive: EKVX NSCLC 84.4% | SN12C renal 37.8% | UO-31 renal 37.5% | CAKI-1 renal 68% | CCRF-CEM leukemia 14.4%
active: ACHN renal 7.81% | MOLT-4 leukemia 7.65% | SR leukemia -19.4%

COc1ccc(Br)c(/C=C2\SC(=Nc3ccc(O)cc3)NC2=O)c1
inactive: EKVX NSCLC 88.7% | SN12C renal 89.7% | TK-10 renal 96.4% | ACHN renal 89.7% | CAKI-1 renal 75.8% | A498 renal 97.6% | CCRF-CEM leukemia 75% | MOLT-4 leukemia 85.2% | SR leukemia 110%

Cc1c(-c2csc(-n3nc(C(F)(F)F)cc3C(F)(F)F)n2)no[n+]1[O-]
inactive: EKVX NSCLC 69.6% | SN12C renal 95.7% | TK-10 renal 118% | ACHN renal 107% | CAKI-1 renal 87.6% | CCRF-CEM leukemia 95.7% | MOLT-4 leukemia 87.3% | SR leukemia 91.1%

Cc1cc(Br)c(N)c(Br)c1
inactive: EKVX NSCLC 95.6% | SN12C renal 109% | UO-31 renal 102% | ACHN renal 99.1% | CAKI-1 renal 98% | A498 renal 84.1% | CCRF-CEM leukemia 103% | MOLT-4 leukemia 96.4% | SR leukemia 100%

O=C(Cn1cc(COc2ncnc3c2cnn3-c2ccccc2)nn1)Nc1ccccn1
inactive: EKVX NSCLC 86.2% | SN12C renal 94.6% | TK-10 renal 115% | ACHN renal 91.1% | CAKI-1 renal 86.6% | A498 renal 78.7% | CCRF-CEM leukemia 96.7% | MOLT-4 leukemia 89.9% | SR leukemia 101%

O=C(c1ccccc1)N(C(=S)NCCc1ccc(Cl)cc1)c1ccccc1
inactive: EKVX NSCLC 96.3% | SN12C renal 110% | TK-10 renal 82.5% | ACHN renal 108% | CAKI-1 renal 93.2% | A498 renal 95.3% | CCRF-CEM leukemia 61.3% | MOLT-4 leukemia 47.6%

O=C(Nc1ccc(N2CCNCC2)cn1)c1[nH]ncc1Nc1ncnc2sc3c(c12)CCC3
active: CCRF-CEM leukemia -7.26% | SR leukemia 0.52%
inactive: EKVX NSCLC 83.8% | SN12C renal 53.6% | UO-31 renal 72.6% | TK-10 renal 95.2% | CAKI-1 renal 54.3% | A498 renal 70.2% | MOLT-4 leukemia 14.3%

O=c1oc2ccc(F)cc2c(=O)n1-c1ccc(F)cc1F
inactive: EKVX NSCLC 93.5% | SN12C renal 24.9% | UO-31 renal 26% | TK-10 renal 10.4% | CAKI-1 renal 16.4% | CCRF-CEM leukemia 35.9% | MOLT-4 leukemia 22.3%

O=C(Nc1ccc(Cl)cc1F)c1cc(I)ccc1O
active: A498 renal -28.2%
inactive: EKVX NSCLC 77% | SN12C renal 29.5% | TK-10 renal 15.8% | ACHN renal 34.3% | CAKI-1 renal 22.8% | CCRF-CEM leukemia 29.9% | MOLT-4 leukemia 31.7%

COc1ccccc1C(=O)/C=C/c1ccccc1
inactive: EKVX NSCLC 97.8% | SN12C renal 83.5% | UO-31 renal 73.4% | ACHN renal 90.5% | CAKI-1 renal 90.4% | A498 renal 98.8% | CCRF-CEM leukemia 46.3% | MOLT-4 leukemia 81.1% | SR leukemia 43.1%

O=C1C(=O)c2c(ccc3ccccc23)-c2ccccc21
active: SN12C renal -38.6% | ACHN renal 1.97% | CAKI-1 renal -17% | MOLT-4 leukemia -31.3% | SR leukemia 5.07%
inactive: EKVX NSCLC 100% | TK-10 renal 14.7% | A498 renal 108%

CC/C=C\C[C@H](O)C/C=C1/C(=O)C=C[C@@H]1C/C=C\CCCC(=O)OCCS(=O)(=O)c1ccccc1
active: CCRF-CEM leukemia 5.02% | MOLT-4 leukemia 8.02% | SR leukemia 8.55%
inactive: EKVX NSCLC 104% | SN12C renal 37.3% | UO-31 renal 70.4% | TK-10 renal 104% | CAKI-1 renal 65.4% | A498 renal 115%
